Data on 21 molecules can be found in PubChem BioAssay (EPA / NIEHS).

Assay [1] has as its target T1, Estrogen receptor (Homo sapiens) + Estrogen receptor beta (Homo sapiens) (UniProt P03372+Q92731). Kind of assay: OT_ER_ERaERb_0480: Odyssey Thera (OT) 8-hour HEK293T Protein-Complementation Assay for Estrogen Receptor-alpha/-beta Heterodimer (AID 2283352). The gist of the method:
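HEK293T cells expressing ER-alpha/ER-beta LBD fusions to complementary reporter fragments were dosed with compound for 8 hours. Heterodimer formation was read as increased nuclear (agonist) or nuclear plus cytoplasmic (antagonist) mean fluorescence intensity versus DMSO vehicle.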

Assay [2] has as its target Androgen Receptor/SRC-1 Co-activator, AR (gene 367) (UniProt P10275). Kind of assay: OT_AR_ARSRC1_0960: Odyssey Thera (OT) 16-hour HEK293T Protein-Complementation Assay for Androgen Receptor/SRC-1 Co-activator (AID 2283353).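 Note: actives raise the signal above DMSO so potency reflects increased AR and SRC-1 complex.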 The method, boiled down: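 Split-Venus PCA, AR/SRC-1 fusions, stable HEK293T; 16 h compound exposure; imaged at 488 and 635 nm; N/C ratio (488 nm channel), min 400 cells/image; positive-direction fit, DMSO baseline.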

For assay [3] the target is unchanged. Kind of assay: OT_AR_ARSRC1_0480: Odyssey Thera (OT) 8-hour HEK293T Protein-Complementation Assay for Androgen Receptor/SRC-1 Co-activator (AID 2283354).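 Note: hits raise the complementation signal above DMSO so AC50 marks enhancers.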 The gist of the method: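 HEK293T cells stably expressing AR and SRC-1 fused to split Venus YFP fragments via (Gly4Ser)2 linkers were read 8 h after compound dosing. Complementation was imaged at 488 and 635nm, and nuclear/cytoplasmic fluorescence ratio (488nm) was taken over ≥400 cells; gain-of-signal versus DMSO.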

The target in assay [4] is T1, Estrogen receptor (Homo sapiens) + Estrogen receptor beta (Homo sapiens). Kind of assay: OT_ER_ERaERb_1440: Odyssey Thera (OT) 24-hour HEK293T Protein-Complementation Assay for Estrogen Receptor-alpha/-beta Homodimer (AID 2283356).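 Note: heteromer of ER alpha and ER beta binding domains; hits raise reporter fluorescence and both agonists and antagonists give an increase.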 The method, boiled down:
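HEK293T cells stably expressing a PCA pair of ERα LBD (aa 310-547) and ERβ LBD (aa 263-489) were dosed for 24 h. Fluorescence intensity increase versus DMSO vehicle was fitted as gain-of-signal.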

For assay [5], the target named is Estrogen receptor beta (Homo sapiens) (UniProt Q92731). Description: OT_ER_ERbERb_0480: Odyssey Thera (OT) 8-hour HEK293T Protein-Complementation Assay for Estrogen Receptor-beta/-beta Homodimer (AID 2283357).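 Note: active means signal gain over DMSO baseline.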 The gist of the method: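 Readout: increase in mean fluorescence intensity (nucleus for agonists; nucleus plus cytoplasm for antagonists) relative to DMSO, from a reporter-fragment complementation of human ER-beta LBD homodimer in HEK293T cells dosed 8 hours.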
Chain of Estrogen receptor beta (Homo sapiens) (Q92731 whole entry, looked up, the tested form may be a part): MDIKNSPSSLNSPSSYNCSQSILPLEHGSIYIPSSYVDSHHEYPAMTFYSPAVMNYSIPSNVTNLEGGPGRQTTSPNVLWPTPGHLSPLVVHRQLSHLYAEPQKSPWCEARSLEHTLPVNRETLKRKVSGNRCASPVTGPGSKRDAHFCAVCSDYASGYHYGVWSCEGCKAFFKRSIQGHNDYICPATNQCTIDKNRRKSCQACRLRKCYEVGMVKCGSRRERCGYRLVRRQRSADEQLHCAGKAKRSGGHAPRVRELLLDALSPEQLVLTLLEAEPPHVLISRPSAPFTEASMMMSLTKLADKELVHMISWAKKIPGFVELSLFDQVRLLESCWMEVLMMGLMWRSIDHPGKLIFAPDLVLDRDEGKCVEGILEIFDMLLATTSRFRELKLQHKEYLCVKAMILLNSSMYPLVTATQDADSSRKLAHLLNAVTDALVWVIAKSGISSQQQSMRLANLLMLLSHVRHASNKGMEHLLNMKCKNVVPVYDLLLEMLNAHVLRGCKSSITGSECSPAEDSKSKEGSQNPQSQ

The target of assay [6] is Retinoic acid receptor alpha (Homo sapiens) (UniProt P10276). Kind of assay: NVS_NR_hRAR_Antagonist: NovaScreen (NVS) Nuclear Receptor Binding Assay for human Retinoic Acid Alpha Receptor Antagonism (RAR) (AID 2283358). The gist of the method: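 Cell-free TR-FRET binding assay on extracted receptor protein, run in antagonist mode; signal read 2 hours after chemical dosing. Loss of signal was fitted relative to DMSO baseline. Screened at 25 uM in duplicate, actives followed up in concentration series.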
Chain of Retinoic acid receptor alpha (Homo sapiens) (P10276 whole entry, looked up): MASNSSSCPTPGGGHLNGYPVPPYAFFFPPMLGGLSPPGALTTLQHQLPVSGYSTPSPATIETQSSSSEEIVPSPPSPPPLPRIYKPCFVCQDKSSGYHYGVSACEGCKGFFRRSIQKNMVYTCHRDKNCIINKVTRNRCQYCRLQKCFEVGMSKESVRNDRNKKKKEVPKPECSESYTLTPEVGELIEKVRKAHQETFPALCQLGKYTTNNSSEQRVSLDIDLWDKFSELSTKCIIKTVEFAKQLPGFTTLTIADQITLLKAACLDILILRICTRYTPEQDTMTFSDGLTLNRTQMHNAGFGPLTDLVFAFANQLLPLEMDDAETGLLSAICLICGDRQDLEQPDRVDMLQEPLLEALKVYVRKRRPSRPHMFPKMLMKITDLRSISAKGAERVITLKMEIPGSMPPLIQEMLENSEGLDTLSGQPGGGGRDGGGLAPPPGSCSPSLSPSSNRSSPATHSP

Assay [7] concerns the target human Peroxisome Proliferator-activated Receptor alpha (PPARa), PPARA (gene 5465) (UniProt Q07869). Description: NVS_NR_hPPARa: NovaScreen (NVS) Nuclear Receptor Binding Assay for human Peroxisome Proliferator-activated Receptor alpha (PPARa) (AID 2283359).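 Note: activity means loss of TR-FRET signal versus DMSO baseline.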 The gist of the method:
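Cell-free binding assay with extracted human protein, read by TR-FRET 1 h after chemical dosing. Loss of signal relative to DMSO baseline indicates binding. Primary screen used duplicate single concentration (25 uM); actives followed up in concentration series.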

The target of assay [8] is rat Mineralocorticoid Receptor (MR), Nr3c2 (gene 25672) (UniProt P22199). Description: NVS_NR_rMR: NovaScreen (NVS) Nuclear Receptor Binding Assay for rat Mineralocorticoid Receptor (MR) (AID 2283355). The gist of the method: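 Cell-free radioligand binding to MR in adrenalectomized rat brain supernatant, scintillation counted 24 h after dosing. Loss of signal versus DMSO baseline marks displacement. Primary screen in duplicate at 25 uM; actives retested as concentration series.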
Chain of rat Mineralocorticoid Receptor (MR), Nr3c2 (gene 25672) (P22199 whole entry, looked up): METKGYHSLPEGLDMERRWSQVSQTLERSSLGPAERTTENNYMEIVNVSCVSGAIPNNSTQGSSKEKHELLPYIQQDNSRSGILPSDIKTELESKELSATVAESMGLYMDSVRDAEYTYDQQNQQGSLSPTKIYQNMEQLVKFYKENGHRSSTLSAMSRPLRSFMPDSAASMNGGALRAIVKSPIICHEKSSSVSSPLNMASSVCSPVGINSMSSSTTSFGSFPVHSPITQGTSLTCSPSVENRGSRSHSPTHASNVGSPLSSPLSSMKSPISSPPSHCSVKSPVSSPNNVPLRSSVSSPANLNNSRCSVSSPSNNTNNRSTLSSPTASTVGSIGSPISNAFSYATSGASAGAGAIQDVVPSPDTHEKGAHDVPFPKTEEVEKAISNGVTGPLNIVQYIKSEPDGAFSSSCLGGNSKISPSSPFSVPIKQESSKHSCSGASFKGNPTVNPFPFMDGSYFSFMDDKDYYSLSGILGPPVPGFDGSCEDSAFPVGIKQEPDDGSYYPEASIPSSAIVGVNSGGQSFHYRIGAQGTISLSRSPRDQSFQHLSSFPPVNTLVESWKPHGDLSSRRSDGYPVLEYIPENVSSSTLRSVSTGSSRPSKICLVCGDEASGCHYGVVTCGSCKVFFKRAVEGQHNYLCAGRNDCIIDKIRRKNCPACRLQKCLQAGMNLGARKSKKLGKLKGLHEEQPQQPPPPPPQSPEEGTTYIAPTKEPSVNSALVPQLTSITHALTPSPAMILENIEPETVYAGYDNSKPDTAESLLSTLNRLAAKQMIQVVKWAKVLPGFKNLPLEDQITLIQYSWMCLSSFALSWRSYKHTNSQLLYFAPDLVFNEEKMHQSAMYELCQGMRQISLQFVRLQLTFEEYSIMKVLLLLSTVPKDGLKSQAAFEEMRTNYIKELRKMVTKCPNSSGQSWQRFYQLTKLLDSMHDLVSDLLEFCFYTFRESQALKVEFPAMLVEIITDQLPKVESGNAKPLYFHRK

Values joined by “and” are separate entries in the source; they are usually repeats but may differ in a detail not shown here. Equal entries are not always repeated. Inconclusive results are not listed. The source holds several records for some structures; these can differ, active in one and inactive in another. Active and inactive are the calls of the source. Rule for the calls: active = hit-call score of the fitted dose curve at least 0.9, where 1 is the maximum; inconclusive = response in the unintended direction; inactive = score below 0.9.

Chain of Androgen Receptor/SRC-1 Co-activator, AR (gene 367) (P10275 whole entry, looked up, the tested form may be a part): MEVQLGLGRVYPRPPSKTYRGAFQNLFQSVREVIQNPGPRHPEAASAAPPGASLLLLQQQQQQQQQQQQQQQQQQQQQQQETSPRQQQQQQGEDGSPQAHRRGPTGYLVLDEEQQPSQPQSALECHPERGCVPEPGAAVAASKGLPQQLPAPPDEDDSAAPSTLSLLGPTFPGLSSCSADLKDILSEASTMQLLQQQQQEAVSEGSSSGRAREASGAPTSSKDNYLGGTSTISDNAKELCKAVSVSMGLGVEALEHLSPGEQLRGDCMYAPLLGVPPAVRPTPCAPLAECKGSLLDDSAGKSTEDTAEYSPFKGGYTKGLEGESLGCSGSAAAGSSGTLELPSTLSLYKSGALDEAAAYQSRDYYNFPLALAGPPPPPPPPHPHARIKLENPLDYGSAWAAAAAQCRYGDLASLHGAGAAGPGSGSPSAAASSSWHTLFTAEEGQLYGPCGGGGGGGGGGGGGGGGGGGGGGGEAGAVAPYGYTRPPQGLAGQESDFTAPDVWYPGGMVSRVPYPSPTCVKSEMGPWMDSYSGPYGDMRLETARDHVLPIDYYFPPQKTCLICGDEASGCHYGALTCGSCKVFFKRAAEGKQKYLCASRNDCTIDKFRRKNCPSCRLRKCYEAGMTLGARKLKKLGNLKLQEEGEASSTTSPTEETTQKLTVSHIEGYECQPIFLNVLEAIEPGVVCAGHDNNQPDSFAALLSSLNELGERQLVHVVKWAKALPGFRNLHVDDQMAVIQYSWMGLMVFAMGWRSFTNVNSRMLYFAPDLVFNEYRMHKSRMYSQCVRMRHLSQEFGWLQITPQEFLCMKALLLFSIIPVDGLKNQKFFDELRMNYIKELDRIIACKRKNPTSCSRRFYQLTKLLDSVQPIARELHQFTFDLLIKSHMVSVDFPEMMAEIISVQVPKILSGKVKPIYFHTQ
T1 sequence (P03372 whole entry, looked up, the tested form may be a part): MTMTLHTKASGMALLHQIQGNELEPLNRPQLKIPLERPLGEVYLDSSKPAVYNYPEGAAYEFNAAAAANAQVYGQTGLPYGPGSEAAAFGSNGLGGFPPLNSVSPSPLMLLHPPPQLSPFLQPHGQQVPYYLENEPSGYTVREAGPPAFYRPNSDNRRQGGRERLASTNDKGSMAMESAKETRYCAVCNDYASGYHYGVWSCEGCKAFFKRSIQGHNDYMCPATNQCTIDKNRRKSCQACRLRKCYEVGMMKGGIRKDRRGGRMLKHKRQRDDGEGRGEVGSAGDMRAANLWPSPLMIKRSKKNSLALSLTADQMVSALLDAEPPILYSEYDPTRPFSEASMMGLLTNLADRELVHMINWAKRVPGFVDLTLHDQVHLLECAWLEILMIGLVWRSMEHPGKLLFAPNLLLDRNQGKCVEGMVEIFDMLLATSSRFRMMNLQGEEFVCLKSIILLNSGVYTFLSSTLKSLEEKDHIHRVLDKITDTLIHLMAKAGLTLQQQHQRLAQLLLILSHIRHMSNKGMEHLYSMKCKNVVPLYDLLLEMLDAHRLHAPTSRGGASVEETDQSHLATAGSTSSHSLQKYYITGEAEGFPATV
T1 sequence (Q92731 whole entry, looked up, the tested form may be a part): as the sequence (Q92731 whole entry, looked up, the tested form may be a part) above
Chain of human Peroxisome Proliferator-activated Receptor alpha (PPARa), PPARA (gene 5465) (Q07869 whole entry, looked up): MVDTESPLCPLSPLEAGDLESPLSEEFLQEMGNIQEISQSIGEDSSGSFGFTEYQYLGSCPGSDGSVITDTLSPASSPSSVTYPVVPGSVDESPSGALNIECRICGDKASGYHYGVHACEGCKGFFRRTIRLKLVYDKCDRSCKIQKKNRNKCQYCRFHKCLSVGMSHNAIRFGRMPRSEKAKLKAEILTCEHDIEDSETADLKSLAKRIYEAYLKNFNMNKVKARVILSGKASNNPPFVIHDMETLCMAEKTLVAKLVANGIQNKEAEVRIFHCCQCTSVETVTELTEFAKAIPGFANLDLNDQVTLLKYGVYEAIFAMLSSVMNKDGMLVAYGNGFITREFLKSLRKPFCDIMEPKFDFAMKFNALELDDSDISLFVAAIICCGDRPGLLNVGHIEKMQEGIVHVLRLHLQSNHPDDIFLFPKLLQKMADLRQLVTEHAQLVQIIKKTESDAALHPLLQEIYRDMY

Regarding `C=CC(=O)NCNC(=O)C=C`, the outcome in assay [1], in assay [2], in assay [3], in assay [4] and in assay [5] was inactive.

For `Nc1ccc(-c2ccc(N)cc2)cc1`, the outcome in assay [1], in assay [4] and in assay [5] was inactive.

Turning to `CC(C)(c1ccccc1)c1ccc(O)cc1`, the AC50 (usually the midpoint of the concentration-response curve, whichever way the signal moves) was 2.01 µM (active) and 11.9 µM (active) in assay [1]; 11.9 µM (active) in assay [4]; 1.8 µM (active) and 1.91 µM (active) and 2.14 µM (active) in assay [5].

With `CCCN(CCC)N=O`, the result in assay [1], in assay [4], in assay [5], in assay [6] and in assay [7] was inactive.

Turning to `Clc1ccc(Cl)cc1`, the outcome in assay [1] and in assay [4] was inactive.

For `CCOC(=O)C(O)(c1ccc(Cl)cc1)c1ccc(Cl)cc1`, the result in assay [1], in assay [4] and in assay [5] was inactive. For the same molecule, the half-maximal activity concentration (AC50) is 37 µM (active) in assay [2] and 66.7 µM (active) in assay [3].

`Nn1cnnc1`: the result in assay [1], in assay [4] and in assay [5] was inactive.

With `C[C@]12CCC(=O)C=C1CC[C@@H]1[C@@H]2CC[C@]2(C)C(=O)CC[C@@H]12`, the result in assay [1], in assay [4] and in assay [5] was inactive. In addition, the AC50 in assay [8] was 0.0845 µM (active).

In the case of `CN(C)CCO`, the outcome in assay [1], in assay [4] and in assay [5] was inactive.

On to `c1ccc(-c2ccccc2)cc1`, for which the outcome in assay [1], in assay [2], in assay [3], in assay [4] and in assay [5] was inactive.

For the molecule `Cc1cc(O)ccc1Cl`, the AC50 is 50 µM (active) in assay [1], 43.7 µM (active) in assay [4] and 47 µM (active) in assay [5].

Take `ClC1=C(Cl)[C@]2(Cl)[C@@H]3[C@@H](Cl)[C@H]4O[C@H]4[C@@H]3C1(Cl)C2(Cl)Cl`: the result in assay [1] was inactive. Also, the AC50 in assay [4] is 50 µM (active); in assay [5], 13.8 µM (active).

For the molecule `O=C(NC(=O)c1c(F)cccc1F)Nc1cc(Cl)c(OC(F)(F)C(F)F)c(Cl)c1`, the result in assay [1], in assay [2], in assay [3], in assay [4] and in assay [5] was inactive.

Take `CCC(C)c1cc([N+](=O)[O-])cc([N+](=O)[O-])c1O` (stereo not drawn): the outcome in assay [1], in assay [4] and in assay [5] was inactive.

In the case of `C1CC2OC2CC1C1CO1` (stereo not drawn), the outcome in assay [1], in assay [4] and in assay [5] was inactive.

For the molecule `CC(C)(O)C(=O)Nc1ccc([N+](=O)[O-])c(C(F)(F)F)c1`, the outcome in assay [1], in assay [4], in assay [5] and in assay [7] was inactive.

As for `CO/C=C(/C(=O)OC)c1ccccc1COc1cccc(C(F)(F)F)n1`, the result in assay [1], in assay [4] and in assay [5] was inactive.

Consider `CC#Cc1cc(C)nc(Nc2ccccc2)n1`, for which the result in assay [1], in assay [8], in assay [4] and in assay [5] was inactive.

Turning to `CCC(=O)O[C@H]1CC[C@H]2[C@@H]3CCC4=CC(=O)CC[C@]4(C)[C@H]3CC[C@]12C`, the result in assay [1], in assay [4] and in assay [5] was inactive. The AC50 is 29.9 nM (active) [middle of 6 runs] in assay [3]; 0.517 µM (active) in assay [8]; 14.9 µM (active) and 12.4 µM (active) and 14.7 µM (active) in assay [4]; 12.2 µM (active) and 4.06 µM (active) and 12.3 µM (active) in assay [5].

Take `O=C(O)C(F)(F)C(F)(F)C(F)(F)C(F)(F)C(F)(F)C(F)(F)C(F)(F)C(F)(F)F`: the result in assay [1], in assay [4], in assay [5], in assay [6] and in assay [7] was inactive.

For `O=C(N[C@H]1CN2CCC1CC2)c1cc2ccoc2cn1`, the outcome in assay [1], in assay [2], in assay [3], in assay [4] and in assay [5] was inactive.
